Shown is part of a subset that was picked to be rich in hits.
Shiga toxin inh: inhibitors of Shiga toxin in Vero cells; Vero cells, Shiga toxin protein synthesis inhibition reporter; inhibition, % at 38.7 µM; hit rate 9.2% among 290,000; AID 2315; in the data active = inhibition mostly above about 28%, no sharp cut-off; inactive = mostly below about 43%; also: 0% is about no effect
Tb PYK inh: blocks Trypanosoma brucei pyruvate kinase. AID 624173. Potency, µM (doses to about 76.8 µM), for inactives: top-dose activity, negative = inhibition, most hits filed as inhibitors. Q57TT1. TbPYK enzyme, Kinase-Glo Plus ATP luminescence, 45 min. hit rate 0.12% among 410,000; also: potency is read from the fitted curve at half-maximal effect; % is scaled to controls: 0 for no effect and ±100 for the full control effect; nearly all actives have a fitted effect of over 50% in size
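Assay buffer: 50 mM TEA pH 7.2, 100 mM KCl, 10 mM MgCl2, 0.05% BSA, 0.01% Tween-20. Pyruvate kinase from T. brucei plus substrate met compound, then ADP (130 uM final). Luminescence was read post 45 min RT.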
FBPA Giardia inh: inhibitors of Giardia lamblia fructose-1,6-bisphosphate aldolase | hit rate 0.71% among 290,000 | Potency, µM (top dose mostly 59.6 µM), without a hit: at the top dose activity, negative = inhibition, actives largely listed as inhibitors | AID 2451 | purified Giardia FBPA; also: potency is read from the fitted curve at half-maximal effect; % is scaled to controls: 0 for no effect and ±100 for the full control effect; nearly all actives have a fitted effect of over 55% in size
Target sequence (A8B2U2 whole entry, looked up): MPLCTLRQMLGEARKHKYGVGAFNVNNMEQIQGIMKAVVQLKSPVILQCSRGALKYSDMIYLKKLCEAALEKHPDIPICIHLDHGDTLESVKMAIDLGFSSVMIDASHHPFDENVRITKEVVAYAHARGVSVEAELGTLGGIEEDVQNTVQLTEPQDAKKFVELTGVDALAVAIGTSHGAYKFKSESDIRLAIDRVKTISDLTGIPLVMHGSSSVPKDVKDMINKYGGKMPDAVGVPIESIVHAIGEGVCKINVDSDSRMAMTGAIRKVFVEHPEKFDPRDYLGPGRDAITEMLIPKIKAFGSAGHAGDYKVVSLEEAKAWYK
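Giardia FBPA (40 nM reagent) was preincubated 10 min at RT with compound (up to 57.5 uM final), then substrate plus GAPDH/TPI/NAD/arsenate coupling system with diaphorase/resazurin was added; resorufin fluorescence (525/598 nm) was read after 20 min.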
RE007 growth inh: less growth of the S. pombe RE007 Vpr strain; Potency, µM (top dose mostly 92.2 µM), for the others: top-dose activity change, negative = less growth, most hits filed as inhibitors; S. pombe RE007 Vpr strain, BacTiter-Glo ATP luminescence, 24 h; hit rate 0.21% among 360,000; active = well fitted falling curve with a large enough effect; inconclusive = small, poorly fitted or top-dose-only effect; inactive = no such curve, though single readings can be large or run the other way; also: potency is read from the fitted curve at half-maximal effect; % is scaled to controls: 0 for no effect and ±100 for the full control effect; nearly all actives have a fitted effect of over 50% in size
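Fission yeast strain RE007, carrying one chromosomally integrated HIV-1 vpr copy, was seeded at OD 0.01 in PMG+AL medium with 23 nL pinned compound. After 24 h at 30 °C and 99% humidity, viability was read by BacTiter-Glo luminescence.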
Cycloheximide cs: counter-screen for Shiga toxin inhibitors: cycloheximide protein synthesis inhibition. max response, %. hit rate 12% among 300,000. AID 2314. cell reporter, cycloheximide protein synthesis inhibition counterscreen; in the data active = max response mostly above about 13%, no sharp cut-off; inactive = mostly below about 14%; also: read at 38.3 µM for the half of the compounds with a filed dose; 0% is about no effect
LmPK inh: LmPK (Leishmania mexicana) enzyme inhibition | Q27686 | purified LmPK, Kinase-Glo ATP luminescence, 1 h | Potency, µM (doses to about 57.5 µM), without a hit: at the top dose activity change, negative = inhibition, actives largely listed as inhibitors | hit rate 0.37% among 290,000 | AID 1721; also: potency is read from the fitted curve at half-maximal effect; % is scaled to controls: 0 for no effect and ±100 for the full control effect
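ATP generated from ADP (0.1 mM) and PEP (0.5 mM) by 0.1 nM LmPK over 1 h at room temperature (pH 7.2 imidazole buffer) was detected by coupled luciferase luminescence. Values were normalized to uninhibited and no-enzyme wells.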
The depositor's hits bear a star; ? = inconclusive; · = no result shown; + = active, no number; [ ] = another dose, or the depositor's remark. Unless noted, calls follow the shape of the dose curve; as a rule, active = well fitted curve in the direction sought with a large enough effect; inconclusive = small, poorly fitted or top-dose-only effect, or another doubt; inactive = no such curve, though single readings can be large; an effect the other way counts as inactive or inconclusive.

SMILES	Shiga toxin inh	Tb PYK inh	FBPA Giardia inh	RE007 growth inh	Cycloheximide cs	LmPK inh
COc1ccc2cc(C(=O)NCc3ccc4c(c3)CCN4C(=O)c3ccccc3)[nH]c2c1	·	-5%	·	·	·	·
CCNC(=O)c1sc(-c2ccccc2)nc1C	66*	2%	7%	7%	45*	-2%
O=C(O)c1ccc(Nc2nc(-c3cccnc3)cs2)cc1O	17	0%	-3%	5%	7	1%
O=C1CS/C(=N/N=C/c2ccccc2)N1Cc1ccco1	45*	5%	0%	-22%	25*	0%
Cc1cc(C(=O)Nc2ccncc2)c(C)o1	·	2%	·	-1%	·	·
O=C(O)c1ccc(/C=N/NC(=O)c2ccc(F)cc2)cc1	7	-2%	-11%	-2%	16	1%
Cc1c(Cl)cccc1NC(=O)c1cc(-c2ccc3c(c2)OCO3)on1	·	-3%	·	·	·	·
C/C(=N/NC(=O)c1ccc(O)cc1)c1cccc([N+](=O)[O-])c1	59*	-8%	-2%	-2%	31*	0%
Cc1nn(CCCC(=O)NCCc2ccccc2)c(=O)c2nccn12	15*	-4%	5%	4%	7	-6%
COc1ccccc1N1CCN(c2cc(C)nc3nc(-c4ccc(Cl)cc4)nn23)CC1	·	5%	·	·	·	·
C(=N/Nc1nc(-c2ccccc2)cc(-c2ccccc2)n1)/c1cccnc1	69*	-9%	0%	0%	61*	2%
Cc1cc(C)nc(NC(=O)/C=C/c2ccccc2Cl)n1	70*	-10%	10%	-9%	45*	-9%
COc1cc(OC)c(NC(=O)CSc2nccn2C)cc1Cl	·	-1%	·	·	·	·
COCCNC(=O)/C(C#N)=C/c1ccc(SC)cc1	65*	-1%	3%	-8%	30*	-5%
O=C1c2ccccc2NC(c2ccc(O)c(O)c2)N1c1ccccc1Cl (centres undefined)	41*	-12%	-20%	3%	27*	?
C[C@]12C=CC(=O)N[C@@H]1CC[C@@H]1C2CC[C@]2(C)C(C(=O)Nc3cc(C(F)(F)F)ccc3C(F)(F)F)CC[C@@H]12 (some centres undefined)	·	2%	·	·	·	·
CCOc1ccccc1NC(=O)c1ccc(NC(=O)c2ccco2)cc1	51	7%	4%	-10%	13*	0%
O=c1c2c3c(sc2nc(NCCO)n1CCc1ccccc1)CCCCC3	-15	-11%	-8%	8%	10	3%
C/C(=N\NC(=O)c1nn(C)c(C)c1Br)c1ccc(NC(=O)c2ccoc2C)cc1	93*	3%	1%	-19%	91*	-8%
COc1ccc(N=Cc2[nH]c3ccccc3c2O)cc1	42*	-26%	14µM*	-8%	31*	3%
O=C(COc1ccccc1)NCCSCc1ccccc1Cl	48*	0%	4%	-8%	42*	6%
O=[N+]([O-])c1ccc(CSc2ncnc3c2ncn3[C@@H]2O[C@H](CO)[C@H](O)[C@H]2O)cc1	·	·	-6%	·	·	·
Cc1ccc(S(=O)(=O)Nc2nc3ccccc3nc2NCC2CCCO2)cc1C (centres undefined)	-4	-6%	6%	0%	-3	5%
C#CCn1c(=O)c2c(nc(/C=C/c3cccc(OC)c3)n2C)n(CCCOP(=O)(O)O)c1=O	2	·	-8%	·	-10	·
CCOC(=O)c1cc(NC(=O)N2CCCc3ccccc32)c(C)nc1C	43	-3%	-8%	2%	20*	1%
SMILES	Shiga toxin inh	Tb PYK inh	FBPA Giardia inh	RE007 growth inh	Cycloheximide cs	LmPK inh
Cc1nc(NC(=O)c2cc3ccccc3o2)sc1C	46	2%	-10%	-11%	37*	-19%
Cc1cc(-c2ccc(Br)cc2)n2nc(C)cc2n1	·	-5%	·	-10%	·	·
COc1ccc(C(=O)c2ccccc2C(=O)c2ccccc2)cc1	·	-2%	·	-8%	·	·
CCN(CC(=O)NCc1cccs1)C(=O)c1cccc(S(=O)(=O)N2CC(C)OC(C)C2)c1 (centres undefined)	·	-3%	·	-6%	·	·
O=[N+]([O-])c1ccc(CN2CCN(c3ccccc3)CC2)o1	·	6%	?	-13%	-3	0%
O=C(c1cc(COc2ccc(F)cc2F)on1)N1C[C@H]2CC[C@H]1C2	101*	3%	·	11%	52*	-9%
CSc1ccccc1OCc1cc(C(=O)N(Cc2nccn2C)C(C)C)no1	37	4%	·	-18%	29*	-3%
OCCNCc1ccc(OCc2ccc(Cl)cc2Cl)cc1	35	-7%	1%	-9%	25*	-2%
O=C(Nc1ccccc1)C1COc2ccccc2O1 (centres undefined)	57*	-2%	-3%	-16%	22*	-4%
O=C(N/N=C/c1ccc(C(F)(F)F)cc1)c1ccncc1	7	-1%	1%	-6%	3	-3%
COc1ccc(Nc2cc(Nc3ccc(OC)cc3)ncn2)cc1	-4	-3%	7%	-2%	7	0%
CCNc1nc2ccccc2[nH]1	-10	7%	0%	10%	5	2%
Cc1c(NC(=O)c2cc(-n3cnnc3)ccc2Cl)cccc1-c1nc2ccccc2s1	37*	-1%	11%	-15%	23*	0%
CC(C)[C@@]1(NC(=O)[C@H]2C[C@H]3c4cccc5[nH]cc(c45)C[C@@H]3N(C)C2)O[C@]2(O)[C@H]3CCCN3C(=O)CN2C1=O (tested in a mixture with another compound)	·	0%	·	·	·	·
CC(C)CNC(=O)c1cc(=O)[nH]c2ccc(S(=O)(=O)Nc3ccc(F)cc3)cc12	-10	1%	0%	-8%	-3	-5%
Oc1cccc(/C=N/Nc2cc(N3CCOCC3)nc(N3CCOCC3)n2)c1	-2	-7%	-19%	·	19*	-1%
COC(=O)Nc1ccc2[nH]cc(CCNC(C)=O)c2c1	12	·	1%	·	-6	·
CCOc1ccccc1NS(=O)(=O)c1cccs1	1	4%	14µM*	-12%	-3	2%
CCc1cc(C(=O)NCC2CCCO2)sc1C (centres undefined)	43*	-3%	·	1%	31*	0%
CN(C)S(=O)(=O)c1cccc(NC(=S)NC23CC4CC(CC(C4)C2)C3)c1	-8	-2%	·	8%	-2	2%
O=C(Cn1nc(CNc2ccc(Br)cc2)[n+]2c1CCCCC2)c1ccc([N+](=O)[O-])cc1	1	-6%	-6%	6%	7	3%
O=C1NC(=S)N/C1=C\C=C\c1ccccc1	50*	-2%	-8%	6%	30*	4%
Fc1cccc(Cl)c1CNCCSc1nnnn1-c1ccccc1	·	0%	·	·	·	·
CC(C)(C)NC(=O)/C=C/c1ccc(C(F)(F)F)cc1	96*	-2%	-5%	-31%	76*	3%
CCOC(=O)C1(CCc2ccccc2)CCN(C(=O)CN2CCOC2=O)CC1	46	-11%	2%	-7%	21*	5%
COc1cc(OC)c(C2CC(=O)N3CN(c4ccccc4C)CSC3=C2C#N)cc1OC (centres undefined)	-5	·	4.5µM*	·	10	5%
Cc1nnc2ccc(-c3ccc(NC(=O)c4ccco4)cc3)nn12	71	4%	-5%	39%	14*	11%
